Source: PubChem BioAssay (Tox21)
Where “and” joins values, the source holds several entries; their conditions need not be identical. Equal values may be shown once. Results filed as inconclusive are left out. Entries that show only a call come without a potency. Calls of active or inactive are those of the source. Unless noted, the call rests on the fitted dose curve; in most records, active means well fitted curve in the direction sought with a large enough effect in the repeat runs; inconclusive means weak or mixed curves; inactive means no such curve, though single readings can be large; an effect the other way counts as inactive or inconclusive.

Assays:
[1] = qHTS assay to identify small molecule agonists of the peroxisome proliferator-activated receptor delta (PPARd) signaling pathway - cell viability counter screen (AID 743211); further: nearly all actives have a fitted effect of over 55% in size; further: potency means the concentration at half of the fitted maximal effect
In short: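 PPARd-bla HEK293H cells (3000/well) were pre-incubated 5 h at 37 C, then exposed to compound for 17 h at 37 C. After 2 h with LiveBLAzer substrate, CellTiter-Glo was added to the same wells; luminescence read after 30 min at room temperature.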

[2] = qHTS assay to identify small molecule antagonists of the peroxisome proliferator-activated receptor delta (PPARd) signaling pathway - cell viability counter screen (AID 743213); further: nearly all actives have a fitted effect of over 50% in size; further: potency means the concentration at half of the fitted maximal effect
In short: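 Viability counter-screen, qHTS format: PPARd-bla HEK293H, L165041 300 nM final, 17 h compound exposure at 37 C, CellTiter-Glo luminescence after 30 min RT.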

[3] = qHTS assay to identify small molecule agonists of the farnesoid-X-receptor (FXR) signaling pathway - cell viability counter screen (AID 743218); further: nearly all actives have a fitted effect of over 45% in size; further: potency means the concentration at half of the fitted maximal effect
In short: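 Readout: CellTiter-Glo luminescence, 30 min RT, multiplexed after the FXR-bla FRET reading. HEK 293T FXR-UAS-bla cells received compound 5 h post-plating and were incubated 16 h at 37 C.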

[4] = qHTS assay to identify small molecule agonists of the vitamin D receptor (VDR) signaling pathway - cell viability counter screen (AID 743224); further: nearly all actives have a fitted effect of over 50% in size; further: potency means the concentration at half of the fitted maximal effect
In short: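 In parallel with the bla FRET readout, cytotoxicity toward VDR-bla cells after 16 h compound exposure was assessed by CellTiter-Glo, with luminescence recorded after a 30 min room-temperature incubation.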

[5] = qHTS assay to identify small molecule antagonists of the vitamin D receptor (VDR) signaling pathway - cell viability counter screen (AID 743225); further: nearly all actives have a fitted effect of over 50% in size; further: potency means the concentration at half of the fitted maximal effect
In short: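 VDR-UAS-bla HEK 293T cells were plated and incubated 4 h at 37C, then dosed with compound plus 3 nM (final) 1-alpha,25-dihydroxyvitamin D3 for 16 h. After the 2 h beta-lactamase read, viability in the same wells was read as CellTiter-Glo luminescence after 30 min at room temperature.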

[6] = qHTS assay to identify small molecule agonists of the NFkB signaling pathway - cell viability counter screen (AID 1159515; calls by dose curve; further: nearly all actives have a fitted effect of over 55% in size; further: potency means the concentration at half of the fitted maximal effect)
In short: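 Plate 2,000 NFkB-bla ME-180 cells/well; incubate overnight. Add compounds, 5 hr at 37 C. Add FRET substrate, 1.5 hr RT. Add CellTiter-Glo, 30 min RT; read luminescence.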

[7] = qHTS assay to identify small molecule agonists of the endoplasmic reticulum stress response signaling pathway - cell viability counter screen (AID 1159517; calls by dose curve; further: nearly all actives have a fitted effect of over 50% in size; further: potency means the concentration at half of the fitted maximal effect)
In short: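 After overnight attachment, ESRE-bla HeLa cells were treated with Tox21 library compounds for 5 hr. CellTiter-Glo luminescence, read 30 min post-addition at room temperature, reported viability.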

[8] = target: Nuclear receptor ROR-gamma (Homo sapiens) (UniProt P51449); assay: qHTS assay to identify small molecule antagonists of the retinoid-related orphan receptor gamma (ROR-gamma) signaling pathway (AID 1159521; further: nearly all actives have a fitted effect of over 50% in size; further: potency means the concentration at half of the fitted maximal effect)
In short: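 Tet-on ROR-gamma CHO cells with ROR response element-luciferase reporter; compounds added 2 hr before 1 uM doxycycline induction, then 16 hr at 37 C. Antagonism scored as decreased ONE-Glo luminescence.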

[9] = qHTS assay to identify small molecule agonists of the AP-1 signaling pathway - cell viability counter screen (AID 1159525; calls by dose curve; further: nearly all actives have a fitted effect of over 55% in size; further: potency means the concentration at half of the fitted maximal effect)
In short: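 Intracellular ATP by Cell Titer Glo luminescence (30 min, RT) in the same ME-180 AP-1-bla wells after the 5 h compound exposure at 37 °C. Normalised to tetra n-octyl ammonium bromide and DMSO controls.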

[10] = qHTS assay to identify small molecule agonists of the AP-1 signaling pathway (AID 1159526; calls by dose curve)
[11] = target: Retinoic acid receptor RXR-alpha (Homo sapiens) (UniProt P19793); assay: qHTS assay to identify small molecule agonists of the RXR signaling pathway (AID 1159527; calls by dose curve; further: nearly all actives have a fitted effect of over 35% in size; further: potency means the concentration at half of the fitted maximal effect)
In short: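 GeneBLAzer RXR-alpha-UAS-bla HEK 293T cells in 2% charcoal-stripped FBS medium were exposed to compounds for 16 hr at 37 C in agonist mode. Beta-lactamase reporter read as 460/530 nm FRET ratio after 2 hr substrate loading.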

[12] = qHTS assay to identify small molecule antagonists of the farnesoid-X-receptor (FXR) signaling pathway - cell viability counter screen (AID 743221; active means well fitted cell-killing curve with a large enough effect in the repeat runs, not every such curve was filed as active; further: nearly all actives have a fitted effect of over 50% in size; further: potency means the concentration at half of the fitted maximal effect)
In short: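 GeneBLAzer FXR-UAS-bla HEK 293T cells, compound plus chenodeoxycholic acid (50 uM final), 16 h at 37 C. CellTiter-Glo added to the same wells after the beta-lactamase read; luminescence read after 30 min at room temperature as viability.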

[13] = target: Vitamin D3 receptor (Homo sapiens) (UniProt P11473); assay: qHTS assay to identify small molecule agonists of the vitamin D receptor (VDR) signaling pathway (AID 743222; calls by dose curve)
In short: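 Following 4 h attachment at 37C, VDR-bla cells (2,000 per well) received DMSO-dissolved compounds or controls. After 16 h incubation, LiveBLAzer B/G FRET substrate was added and fluorescence read 2 h later at room temperature.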

[14] = qHTS assay to identify small molecule antagonists of the retinoid-related orphan receptor gamma (ROR-gamma) signaling pathway - cell viability counter screen (AID 1159520); further: nearly all actives have a fitted effect of over 50% in size; further: potency means the concentration at half of the fitted maximal effect
In short: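 Cytotoxicity was read from cellular ATP (CellTiter-Glo luminescence) after 16 hr at 37 C with 1 uM doxycycline induction. The inducer was added 2 hr after compound transfer to Tet-on ROR gamma CHO cells.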

[15] = target: Vitamin D3 receptor (Homo sapiens) (UniProt P11473); assay: qHTS assay to identify small molecule antagonists of the vitamin D receptor (VDR) signaling pathway (AID 743223; active means well fitted inhibition curve with a large enough effect in the signal ratio in the repeat runs, not every such curve was filed as active; the % refers to the signal ratio; further: potency means the concentration at half of the fitted maximal effect)
In short: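 VDR-bla cells were treated with compound plus 3 nM final 1alpha,25-dihydroxyvitamin D3 for 16 h at 37C. Beta-lactamase reporter read by B/G FRET substrate fluorescence after 2 h at room temperature. qHTS format.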

[16] = target: Peroxisome proliferator-activated receptor delta (Homo sapiens) (UniProt Q03181); assay: qHTS assay to identify small molecule antagonists of the peroxisome proliferator-activated receptor delta (PPARd) signaling pathway (AID 743215; active means well fitted inhibition curve with a large enough effect in the signal ratio in the repeat runs, not every such curve was filed as active; the % refers to the signal ratio;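 further: cells stimulated with agonist L165041 at 300 nM final during compound exposure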; further: potency means the concentration at half of the fitted maximal effect)
In short: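 Fluorescence from cleaved LiveBLAzer B/G FRET substrate (2 h, room temperature) reports PPARd-driven beta-lactamase in HEK293H UAS-bla cells. Cells had been treated 17 h at 37 C with compound plus 300 nM final L165041.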

[17] = target: Bile acid receptor (Homo sapiens) (UniProt Q96RI1); assay: qHTS assay to identify small molecule agonists of the farnesoid-X-receptor (FXR) signaling pathway (AID 743220; active means well fitted activation curve with a large enough effect in the signal ratio in the repeat runs, not every such curve was filed as active; the % refers to the signal ratio; further: potency means the concentration at half of the fitted maximal effect)
In short: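 FXR-UAS-bla HEK 293T cells carrying a UAS-driven beta-lactamase reporter were plated for 5 h at 37C/5% CO2, then exposed to DMSO-dissolved Tox21 10K compounds for 16 h at 37C. A LiveBLAzer B/G FRET substrate was loaded for 2 h at room temperature before fluorescence reading.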

[18] = target: Peroxisome proliferator-activated receptor delta (Homo sapiens) (UniProt Q03181); assay: qHTS assay to identify small molecule agonists of the peroxisome proliferator-activated receptor delta (PPARd) signaling pathway (AID 743212; calls by dose curve;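 further: HEK293H cells with PPARd UAS beta-lactamase reporter GeneBLAzer system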; further: potency means the concentration at half of the fitted maximal effect)
In short: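 Steps: seed PPARd-bla HEK293H cells; incubate 5 h, 37 C, 5% CO2; add compounds in DMSO; incubate, 37 C; add LiveBLAzer B/G FRET substrate; hold 2 h at room temperature; measure fluorescence.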

[19] = target: Bile acid receptor (Homo sapiens) (UniProt Q96RI1); assay: qHTS assay to identify small molecule antagonists of the farnesoid-X-receptor (FXR) signaling pathway (AID 743217; active means well fitted inhibition curve with a large enough effect in the signal ratio in the repeat runs, not every such curve was filed as active; the % refers to the signal ratio)
In short: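 FRET fluorescence after 2 h room-temperature LiveBLAzer loading gives the readout. Prior step: FXR-bla HEK 293T cells, seeded and incubated 5 h, received test compounds plus 50 uM final CDCA for 16 h at 37 °C.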

Chain of Bile acid receptor (Homo sapiens) (Q96RI1 whole entry, looked up): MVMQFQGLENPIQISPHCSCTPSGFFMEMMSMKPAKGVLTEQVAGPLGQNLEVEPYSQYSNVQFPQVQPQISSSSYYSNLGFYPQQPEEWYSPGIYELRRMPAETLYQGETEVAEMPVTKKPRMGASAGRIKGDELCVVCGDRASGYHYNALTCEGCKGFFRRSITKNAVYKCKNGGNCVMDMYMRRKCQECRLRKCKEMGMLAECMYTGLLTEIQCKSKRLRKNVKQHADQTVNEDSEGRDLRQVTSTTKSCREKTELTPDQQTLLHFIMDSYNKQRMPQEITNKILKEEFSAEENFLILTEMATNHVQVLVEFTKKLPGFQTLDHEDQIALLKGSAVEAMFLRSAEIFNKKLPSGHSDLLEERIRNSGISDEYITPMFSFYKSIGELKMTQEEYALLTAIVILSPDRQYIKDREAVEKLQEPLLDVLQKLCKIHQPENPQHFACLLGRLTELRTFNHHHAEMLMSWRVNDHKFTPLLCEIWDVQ
Chain of Vitamin D3 receptor (Homo sapiens) (P11473 whole entry, looked up): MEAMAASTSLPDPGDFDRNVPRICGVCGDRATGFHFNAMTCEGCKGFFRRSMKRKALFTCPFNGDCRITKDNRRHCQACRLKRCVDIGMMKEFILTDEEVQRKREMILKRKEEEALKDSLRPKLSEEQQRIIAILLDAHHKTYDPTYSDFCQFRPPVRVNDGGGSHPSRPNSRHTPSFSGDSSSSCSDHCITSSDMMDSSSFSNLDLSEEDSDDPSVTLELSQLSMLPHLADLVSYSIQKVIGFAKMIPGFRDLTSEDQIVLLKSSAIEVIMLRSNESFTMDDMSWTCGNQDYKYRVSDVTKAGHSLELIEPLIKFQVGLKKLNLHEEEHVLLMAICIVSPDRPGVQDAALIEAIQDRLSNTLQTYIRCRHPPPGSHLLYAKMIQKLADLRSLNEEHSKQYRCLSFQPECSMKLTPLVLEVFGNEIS
Chain of Peroxisome proliferator-activated receptor delta (Homo sapiens) (Q03181 whole entry, looked up): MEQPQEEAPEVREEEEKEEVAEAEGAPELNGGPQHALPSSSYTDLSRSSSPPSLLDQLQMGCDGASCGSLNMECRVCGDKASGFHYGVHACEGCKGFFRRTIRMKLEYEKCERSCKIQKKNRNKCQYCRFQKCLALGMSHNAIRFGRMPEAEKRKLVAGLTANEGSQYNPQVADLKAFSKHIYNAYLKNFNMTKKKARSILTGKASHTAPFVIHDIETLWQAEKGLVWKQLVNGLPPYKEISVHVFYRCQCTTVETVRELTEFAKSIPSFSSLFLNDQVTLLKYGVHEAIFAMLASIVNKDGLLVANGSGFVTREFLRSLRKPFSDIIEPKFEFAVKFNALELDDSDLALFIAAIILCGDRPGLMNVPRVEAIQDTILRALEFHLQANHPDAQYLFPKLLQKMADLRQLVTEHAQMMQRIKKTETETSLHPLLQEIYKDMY
Chain of Retinoic acid receptor RXR-alpha (Homo sapiens) (P19793 whole entry, looked up): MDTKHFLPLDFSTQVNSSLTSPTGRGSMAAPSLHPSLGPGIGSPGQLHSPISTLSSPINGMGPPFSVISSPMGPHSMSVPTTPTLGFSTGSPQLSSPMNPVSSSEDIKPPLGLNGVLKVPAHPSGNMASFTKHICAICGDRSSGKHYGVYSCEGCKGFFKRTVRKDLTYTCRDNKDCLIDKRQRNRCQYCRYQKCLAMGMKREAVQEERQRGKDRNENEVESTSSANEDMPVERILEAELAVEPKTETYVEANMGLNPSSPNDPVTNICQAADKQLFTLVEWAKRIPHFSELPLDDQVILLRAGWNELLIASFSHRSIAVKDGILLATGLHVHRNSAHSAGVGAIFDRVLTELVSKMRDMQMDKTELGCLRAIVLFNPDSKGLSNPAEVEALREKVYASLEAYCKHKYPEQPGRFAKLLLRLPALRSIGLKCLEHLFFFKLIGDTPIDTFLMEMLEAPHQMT

| Structure (SMILES) | Potency [1] | Potency [2] | Potency [3] | Potency [4] | Potency [5] | Potency [6] | Potency [7] | Potency [8] | Potency [9] | Potency [10] | Potency [11] | Potency [12] | Potency [13] | Potency [14] | Potency [15] | Potency [16] | Potency [17] | Potency [18] | Potency [19] |
| --- | --- | --- | --- | --- | --- | --- | --- | --- | --- | --- | --- | --- | --- | --- | --- | --- | --- | --- | --- |
| CN(C)[C@@H]1C(=O)C(C(N)=O)=C(O)[C@@]2(O)C(=O)C3=C(O)c4c(O)cccc4C[C@H]3C[C@@H]12 | inactive | inactive | inactive | inactive | inactive | inactive | inactive | 13.3 µM (active) | inactive | inactive | inactive | – | – | – | – | – | – | – | – |
| CC(C)=CCOc1ccc(/C=C/C(=O)c2ccc(OCC=C(C)C)cc2OCC(=O)O)cc1 | 29.8 µM (active) | inactive | – | – | – | inactive | inactive | – | inactive | – | – | 21.1 µM (active) | inactive | inactive | – | – | – | – | – |
| CCCCCCCCCCn1cc[n+](CCCCCCCCCC)c1C | 7.77 µM (active) | 13.8 µM (active) | 39 µM (active) | 15.5 µM (active) | 6.93 µM (active) | 55 µM (active) | 34.7 µM (active) | – | 39 µM (active) | – | – | 34.7 µM (active) | – | 19.4 µM (active) | 19.5 µM (active) | – | – | – | – |
| CCCCCCCCNC(C)C(O)c1ccc(SC(C)C)cc1 (stereo not given) | 9.44 µM (active) | 8.41 µM (active) | 18.8 µM (active) | 13.3 µM (active) | 9.52 µM (active) | 13.4 µM (active) | 19 µM (active) | – | 16.9 µM (active) | – | – | – | – | 18.8 µM (active) | – | – | – | – | – |
| C[n+]1cc2c3c(ccc2c2ccc4cc5c(cc4c21)OCO5)OCO3 | 1.46 µM (active) | 1.84 µM (active) | 1.46 µM (active) | – | 1.31 µM (active) | 1.17 µM (active) | 1.31 µM (active) | – | 2.08 µM (active) | – | – | 1.46 µM (active) | – | 1.64 µM (active) | – | 2.59 µM (active) | inactive | – | – |
| C[C@@H]1C[C@H]2[C@@H]3CCC4=CC(=O)C=C[C@]4(C)[C@@]3(Cl)[C@@H](O)C[C@]2(C)[C@@]1(OC(=O)c1ccco1)C(=O)CCl | – | – | – | – | – | inactive | inactive | 11.9 µM (active) | inactive | inactive | – | inactive | inactive | – | – | inactive | – | – | – |
| Nc1c2ccccc2nc2ccccc12 | inactive | inactive | inactive | inactive | – | inactive | inactive | inactive | inactive | inactive | – | inactive | – | – | – | – | 9.44 µM (active) | 26.6 µM (active) | – |
| CCC(CN)=C(c1ccccc1)c1ccccc1 | 29.8 µM (active) | 13.3 µM (active) | 23.7 µM (active) | – | – | inactive | inactive | – | – | – | – | – | inactive | inactive | inactive | – | – | inactive | – |
| CCC1OCC(COc2ccc(Oc3ccccc3)cc2)O1 (stereo not given) | inactive | – | – | – | inactive | inactive | inactive | – | inactive | – | – | inactive | inactive | inactive | inactive | – | – | – | – |
| CCCC/C=C/CCCCO | – | inactive | – | inactive | inactive | inactive | inactive | – | – | – | – | – | inactive | inactive | – | – | – | – | – |
| OCCCCCCCCCCCCBr | inactive | inactive | inactive | inactive | inactive | inactive | inactive | 62.1 µM (active) | inactive | inactive | – | inactive | inactive | – | inactive | – | inactive | inactive | – |
| CC(C)(C)CC(C)(C)c1ccc(OCCOCC[N+](C)(C)Cc2ccccc2)cc1 | 21.9 µM (active) and 21.1 µM (active) | 17.4 µM (active) | 48.9 µM (active) | – | – | 24.5 µM (active) | 21.9 µM (active) | – | 24.5 µM (active) | – | – | 43.6 µM (active) and 26.6 µM (active) | – | 54.4 µM (active) | – | – | inactive | – | inactive |
| Nc1c(Cl)cc(Cl)cc1Cl | inactive | – | inactive | inactive | inactive | inactive | inactive | – | – | inactive | 12.1 µM (active) | inactive | inactive | inactive | – | inactive | inactive | inactive | inactive |
